Records with an inconclusive call do not appear. Activity calls are given as the source filed them. Calls follow the shape of the dose curve; as a rule, active = well fitted inhibition curve with a large enough effect in the repeat runs; inconclusive = weak or mixed curves, or effect the other way; inactive = no such curve, though single readings can be large or run the other way.

Androgen receptor (Homo sapiens), sequence (P10275 whole entry, looked up): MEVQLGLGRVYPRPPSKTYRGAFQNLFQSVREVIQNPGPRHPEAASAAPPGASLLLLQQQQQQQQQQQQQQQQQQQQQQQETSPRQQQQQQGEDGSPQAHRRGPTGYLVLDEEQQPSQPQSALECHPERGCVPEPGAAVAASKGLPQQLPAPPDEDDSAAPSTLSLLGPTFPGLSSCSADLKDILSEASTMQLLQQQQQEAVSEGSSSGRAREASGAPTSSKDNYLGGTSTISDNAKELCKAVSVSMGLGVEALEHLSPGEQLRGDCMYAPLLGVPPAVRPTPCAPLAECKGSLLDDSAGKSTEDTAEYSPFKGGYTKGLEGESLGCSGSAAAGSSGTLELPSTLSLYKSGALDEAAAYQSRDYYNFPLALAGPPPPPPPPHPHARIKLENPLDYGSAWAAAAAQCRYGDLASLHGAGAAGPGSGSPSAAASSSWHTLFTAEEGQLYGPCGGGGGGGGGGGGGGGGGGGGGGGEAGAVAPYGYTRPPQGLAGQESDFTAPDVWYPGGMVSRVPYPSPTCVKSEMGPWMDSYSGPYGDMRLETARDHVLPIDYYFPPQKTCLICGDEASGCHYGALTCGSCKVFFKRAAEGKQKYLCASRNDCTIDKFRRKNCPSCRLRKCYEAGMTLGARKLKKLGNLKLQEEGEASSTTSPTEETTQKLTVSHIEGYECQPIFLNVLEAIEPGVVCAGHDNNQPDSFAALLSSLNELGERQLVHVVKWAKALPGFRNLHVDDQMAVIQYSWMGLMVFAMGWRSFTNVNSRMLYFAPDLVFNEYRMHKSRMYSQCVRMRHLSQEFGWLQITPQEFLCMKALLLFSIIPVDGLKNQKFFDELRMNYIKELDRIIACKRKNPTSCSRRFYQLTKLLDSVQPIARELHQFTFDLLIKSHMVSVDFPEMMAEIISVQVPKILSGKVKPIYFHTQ

This assay concerns the target Androgen receptor (Homo sapiens) (UniProt P10275). The experiment in a line: qHTS assay to identify small molecule antagonists of the androgen receptor (AR) signaling pathway using the MDA cell line (AID 743042; also: nearly all actives have a fitted effect of over 55% in size). Particulars: MDA-kb2 AR-luc, MMTV luciferase, R1881 antagonist, 16 h; series mostly up to 70.3 µM. The source says:
U.S. Tox21 Program National Center for Advancing Translational Sciences [NCATS] NIH Chemical Genomics Center [NCGC] U.S. Environmental Protection Agency [EPA] National Institutes of Environmental Health Sciences [NIEHS] National Toxicology Program [NTP] U.S. Food and Drug Administration [FDA] Tox21 Assay Overview: Androgen receptor (AR), a nuclear hormone receptor, plays a critical role in AR-dependent prostate cancer and other androgen related diseases. Endocrine disrupting chemicals (EDCs) and their interactions with steroid hormone receptors like AR may cause disruption of normal endocrine function as well as interfere with metabolic homeostasis, reproduction, developmental and behavioral functions. To identify the compounds that inhibit AR signaling, MDA-kb2 AR-luc cell line (from ATCC, deposited by Wilson et al.) was used to screen the Tox21 10K compound library. MDA-kb2 AR-luc cell line is human breast carcinoma cell line that was stably transfected with a luciferase reporter gene under control of the MMTV promoter containing response elements for both androgen receptor (AR) and glucocorticoid receptor (GR).
Tox21 Assay Protocol Summary: MDA-kb2 cells were dispensed at 3,000 cells/4 uL/well of culture medium into white wall/solid-bottom 1536-well plates using a Multidrop Combi (ThermoFisher Scientific, Waltham, MA) dispenser. After the assay plates were incubated at a 37C and 0% CO2 for 5 hr, 23 nL of compounds dissolved in DMSO, positive controls or DMSO only was transferred to the assay plate by a Pintool station (Kalypsys, San Diego, CA), followed by addition of 1 uL of agonist (R1881) in culture medium using a Bioraptr Flying Reagent Dispenser (FRD) workstation (Beckman Coulter, Indianapolis, IN, USA). The plates were incubated at a 37C and 0% CO2 for 16 h. After 15.5 h incubation, 1uL of CellTiter-Fluor reagent (Promega, Madison, WI) was added using a Bioraptr FRD to each plate for measuring cytotoxicity. The fluorescence intensity was quantified on a ViewLux plate reader (PerkinElmer, Shelton, CT) following 30 min incubation at 37C and 0% CO2. For measuring luciferase reporter gene activity, 4 uL of ONE-Glo reagent (Promega) was added to each plate using a Bioraptr FRD and luminescence was quantified on a ViewLux (PerkinElmer) plate reader after 30 min incubation at room temperature.
On the technique in general: Quantitative high-throughput screening tests each substance at several concentrations.
Regarding `c1ccc2[nH]ccc2c1`, the outcome was inactive.
`CCCN(CCC)S(=O)(=O)c1ccc(C(=O)O)cc1`: the compound was called inactive.
As for `CC(C)[C@@H]1CC[C@@H](C)C[C@H]1O`, the result was inactive.
`C1N2CN3CN1CN(C2)C3`: the compound was classed as inactive.
With `CC(C)(Oc1ccc(C2CC2(Cl)Cl)cc1)C(=O)O` (stereo unspecified), the call was inactive.
As for `Cc1ccc(C)c(OCCCC(C)(C)C(=O)O)c1`, the outcome was inactive.
As for `Cc1ccc(O)cc1`, the compound was classed as inactive.
As to `Oc1ccc(/C=C/c2cc(O)cc(O)c2)cc1`, the compound was called inactive.
To `Cc1cc(=O)n(-c2ccccc2)n1C` belongs “inactive”; to `CCCCC(CC)COC(=O)/C=C/c1ccc(OC)cc1` (stereo unspecified), “inactive”.
In the case of `O=C(c1ccccc1)c1ccccc1`, the outcome was inactive.
